KB-3-1 cytotox: KB-3-1 parental cell cytotoxicity. KB-3-1 viability, CellTiter-Glo ATP luminescence, 72 h. Potency, µM (series often up to 46.1 µM), actives largely listed as cytotoxic. 400,000 tested, 1.4% active. AID 1347075; further: on the % scale 0 is the no-effect control and ±100 the full control effect; nearly all actives have a fitted effect of over 60% in size
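Cytotoxicity in the drug-sensitive parental line KB-3-1 was scored as loss of CellTiter-Glo luminescence following 72 h incubation with compound. Values come from curve fitting of normalized concentration-response data.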
HT1080-NT tox: kills 2HG-producing HT-1080-NT fibrosarcoma cells. HT-1080-NT fibrosarcoma viability, CellTiter-Glo ATP luminescence, 48 h. Potency, µM (titrated, usually from 46.1 µM), for inactives: top-dose activity, negative = less viability, most hits filed as cytotoxic. 360,000 tested, 1.6% active. AID 686970;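 further: NT is the 2HG producing partner of a matched IDH1 knockdown line; 0% = DMSO-treated cells and -100% = media-only wells without cells; nearly all actives have a fitted effect of over 55% in size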
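Luminescent CellTiter-Glo readout after 48 hours of compound exposure at 37 degrees C defined viability of HT-1080-NT cells. Activity was normalized to DMSO wells and cell-free media wells; concentration-response curves were fitted and assigned curve classes.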
KB-V1 MDR tox: KB-V1 MDR subline cytotoxicity; 400,000 tested, 3.4% active; KB-V1 MDR cells viability, CellTiter-Glo, 72 h; Potency, µM (top dose mostly 46.1 µM), usual class: cytotoxic; further: on the % scale 0 is the no-effect control and ±100 the full control effect; nearly all actives have a fitted effect of over 60% in size
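Luminescent ATP read-out (CellTiter-Glo, 10 min) measures survival of drug-selected KB-V1 MDR cells after 72 h, 37 degrees C compound exposure. Medium: phenol-red-free DMEM, 10% FBS. Values from fitted concentration-response curves.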
SW480 rereplic: DNA re-replication induction in SW480 cells | SW480 DNA re-replication, Hoechst DNA content imaging, 48 h | Potency, µM (titrated, usually from 46.1 µM), inactives show top-dose re-replication activation, most hits filed as activators | 340,000 tested, 1.8% active; further: % of control where 0% means no effect; nearly all actives have a fitted effect of over 55% in size
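DNA re-replication was detected as more nuclei of elevated Hoechst intensity after 48 hr exposure to compound (23 nL pinned per well of 250 cells).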
MCF10A rereplic: induces DNA re-replication in MCF 10a normal breast cells. MCF 10A DNA re-replication, Hoechst nuclear intensity, 48 h. Potency, µM (titrated, usually from 46.1 µM), for inactives: at the top dose activity, positive = re-replication, hits mostly activators. 350,000 tested, 2.9% active. AID 624296; further: % of control where 0% means no effect; nearly all actives have a fitted effect of over 50% in size
HT1080 IDH1KD tx: HT-1080 IDH1 knockdown cell toxicity (counter line); HT-1080 IDH1 knockdown viability, ATP luminescence, 48 h; AID 686971; Potency, µM (titrated, usually from 46.1 µM), for the others: top-dose activity, negative = toxicity, hits mostly cytotoxic; 360,000 tested, 2% active;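 further: 0% = DMSO wells and -100% = cell-free medium wells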
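Using the IDH1-knockdown HT-1080 line run in the same batch and compound series as the NT line, viability after 48 h at 37 °C was determined by CellTiter-Glo luminescence and expressed as % activity.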
Numbers without * were called inactive; i = inactive; ? = inconclusive; · = no result given; ! = a repeat was not active. Shown are actives, neighbours in structure and some others; about 7.9% of the full set was active somewhere. The call rests on the fitted dose curve; in most records, active means well fitted curve in the direction sought with a large enough effect; inconclusive means small, poorly fitted or top-dose-only effect, or another doubt; inactive means no such curve, though single readings can be large; an effect the other way counts as inactive or inconclusive. Potency means the concentration at half of the fitted maximal effect.

SMILES	KB-3-1 cytotox	HT1080-NT tox	KB-V1 MDR tox	SW480 rereplic	MCF10A rereplic	HT1080 IDH1KD tx
CCc1nc2ccc(C(=O)N3CCN(C(=O)c4ccco4)CC3)cn2c1N(C)Cc1ccc(OC)cc1	i	?	i	·	·	2%
CCC/C=N/O	i	-29%	i	-10%	5%	8%
O=C(Nc1ccccc1)C1=C[C@H](c2ccccc2)C[C@H](OCCCCO)O1	?	-16%	?	1%	18µM*	-21%
CC1CCN(CC(=O)c2ccccc2Cl)CC1	i	-6%	i	17%	?	-8%
CCOC(=O)[C@]12Cc3cc(Cl)ccc3[C@H]1N(C(C)C)C(=O)c1ccccc12	2.6µM*	4.6µM*	5.2µM*	·	·	3.3µM*
O=c1cccc2n1CC1CC2CN(Cc2cccc(Cl)c2Cl)C1 (stereo unspecified)	i	-28%	18µM*	2%	25%	?
Nc1nc(F)nc2c1ncn2[C@@H]1O[C@H](CO)[C@@H](O)[C@H]1O	1.2µM*	0.65µM*	1.5µM*	?	4.1µM*!	0.23µM*
CCOc1ccccc1N1C(=O)NC(=O)C(CCc2ccncc2)(CCc2ccncc2)C1=O	i	-1%	i	2%	23%	-13%
COC(=O)C1=C(c2ccc3ccccc3c2)C[C@@H]2CC[C@H]1N2C	i	3%	i	-5%	11%	0%
COc1cc(C(=O)NN=Cc2ccc(N(CCCl)CCCl)cc2)cc(OC)c1OC	16µM*	?	i	18µM*	16µM*	4.1µM*
O=C1NC(=O)N(c2ccccc2)C(=O)/C1=C\c1ccc([N+](=O)[O-])s1	i	4%	i	21µM*	?	-2%
C[C@]12CCC3C(CC[C@H]4C[C@H](O)CC[C@]34C)C1CC(=O)[C@@H]2O (stereo partly specified)	i	6%	i	-7%	1%	11%
CC(=O)C1C(N2CC2)CC2C3CCC4=CC(=O)CCC4(C)C3CCC21C (stereo unspecified)	?	-1%	?	?	16µM*	-14%
N/C(=N\[N+](=O)[O-])N1CCN(C(=O)c2ccccc2)CC1	i	4%	i	?	-1%	-5%
O=C([O-])c1ccc(-[n+]2c(-c3ccccc3)cc(-c3ccccc3)cc2-c2ccccc2)cc1	i	?	i	-9%	20%	4%
COC(=O)c1cn(S(=O)(=O)c2ccccc2)c2ccccc12	i	-7%	i	?	26µM*	-5%
O=C(NCCN1CCOCC1)c1ccc(Cl)nc1Cl	i	-7%	i	-7%	13%	-2%
O=C(NCc1cccnc1)C(Cl)(Cl)Cl	i	12%	i	-1%	4%	10%
CC(=O)O[C@H]1CC[C@@]2(C)C(=CC[C@@H]3[C@@H]2CC[C@]2(C)C(=O)CC[C@@H]32)C1	i	?	?	-22%	-3%	6%
CC(O)C1C=CC=CC(=O)OC2CC3OC4C5OC5(C)CCC4(COC(=O)C4OC4(C)C(O)CO1)C2(C)C31CO1 (stereo unspecified)	0.21µM*	?	10µM*	0.46µM*	0.15µM*	·
COC(=O)C12OCC34C(CC5C(C)=C(O)C(=O)CC5(C)C3C(O)C1O)OC(=O)C(OC(=O)/C=C(\C)C(C)C)C24 (stereo unspecified)	0.18µM*	?	3.3µM*	?	18%	0.026µM*
CCCCC1(CCCC)C(=O)NC(=Nc2cccc(C)c2)NC1=O	?	?	?	2%	21%	18µM*
CC(=O)c1cn(CC(=O)NCCc2c[nH]c3ccccc23)c2ccccc12	?	-5%	15µM*	15%	?	-12%
O=C1CN(O)C(c2ccccc2)=c2cc(Br)ccc2=N1	i	14%	?	-1%	-6%	5%
O=C(c1ccco1)c1cn(Cc2ccccc2Cl)c2ccccc12	?	5%	i	6%	-5%	?
SMILES	KB-3-1 cytotox	HT1080-NT tox	KB-V1 MDR tox	SW480 rereplic	MCF10A rereplic	HT1080 IDH1KD tx
O=[N+]([O-])c1ccc(N2CC2)c([N+](=O)[O-])c1	?	7%	?	-9%	-36%	9%
CC1CC2C(C(O)CC3(C)C(O)CCC23)C2(C)CCC(=O)C=C12 (stereo unspecified)	12µM*	4%	6.5µM*	6%	7%	4%
Fc1c(F)c(F)c(N2CCNCC2)c(F)c1F	i	0%	i	-4%	0%	-17%
C[C@H]1[C@H](OC(=O)CCC(=O)NCc2ccc(C(=O)O)cc2)O[C@@H]2O[C@@]3(C)CC[C@H]4[C@H](C)CC[C@@H]1C24OO3	8.2µM*	?	15µM*	?	?	8.2µM*
Cc1nn(-c2nc3ccccc3s2)c(C)c1Oc1ccccc1O	i	13µM*	i	?	?	13µM*
Cc1ccc(-n2c(O)c(/C=C/C=Nc3ccccc3)c(=O)[nH]c2=O)cc1	i	1%	i	-57%	-49%	-2%
COc1ccc(CNc2oc(-c3cccc4ccccc34)nc2P(=O)(OC)OC)cc1	i	-6%	i	18µM*	21µM*	-3%
Cc1ccc(S(=O)(=O)N2CCCCC2)cc1NC(=O)CN1CC=C(c2ccccc2)CC1	?	3%	6.5µM*	-7%	?	12%
CCCCn1c(NC(=O)c2ccc(Br)o2)c(C(=O)OCC)c2nc3ccccc3nc21	i	?	i	16µM*!	18µM*!	-30%
COc1cc2c(cc1O)C[C@H]1c3c(cc(O)c(OC)c3-2)CCN1C	i	22%	i	-12%	?	2%
O=C(CN1CC=C(c2ccccc2)CC1)Nc1cc(Cl)ccc1Cl	i	5%	?	9%	18µM*	8%
CCn1c(O)c(/C=N/NC(=O)c2ccncc2)c(=O)[nH]c1=S	i	-6%	i	1%	24%	-7%
Cc1cc(/C=C2\C(=O)NC(=O)N(c3ccc(Cl)cc3)C2=O)c(C)n1-c1cccc(C(=O)O)c1	i	1%	i	-12%	-9%	-1%
C=CCn1c(O)c(N=Nc2c(C)n(C)n(-c3ccccc3)c2=O)c(=O)[nH]c1=S	?	-7%	3.3µM*	?	9%	-14%
COCCCn1c(N)c(C(=O)OC(C)COC)c2nc3ccccc3nc21 (stereo unspecified)	i	-4%	?	3%	5%	-3%
CCC1(O)C(=O)OCc2c1cc1n(c2=O)Cc2cc3c(N)cccc3nc2-1 (stereo unspecified)	0.21µM*	1.6µM*	1.5µM*	?	-10%	0.65µM*
CCOP(=O)(OCC)c1nc(-c2ccc(Cl)cc2)oc1NCc1ccccc1	i	-15%	?	-16%	2%	-18%
COc1ccc(C(C)=O)cc1COC(=O)c1ccc2ccccc2n1	i	9%	i	2%	-35%	5%
